In ChEMBL document CHEMBL2218924, “A broad activity screen in support of a chemogenomic map for kinase signalling research and drug discovery” (Biochem J, 2013):

Key:
[1] = molecular target: T1, CDK9/cyclin T1 (Homo sapiens) (UniProt O60563+P50750); details: at 1 µM
[2] = molecular target: T1, CDK9/cyclin T1 (Homo sapiens); details: at 10 µM
[3] = molecular target: T2, Serine/threonine-protein kinase Chk1 (Homo sapiens) (UniProt O14757); details: at 1 µM
T2 sequence (whole entry): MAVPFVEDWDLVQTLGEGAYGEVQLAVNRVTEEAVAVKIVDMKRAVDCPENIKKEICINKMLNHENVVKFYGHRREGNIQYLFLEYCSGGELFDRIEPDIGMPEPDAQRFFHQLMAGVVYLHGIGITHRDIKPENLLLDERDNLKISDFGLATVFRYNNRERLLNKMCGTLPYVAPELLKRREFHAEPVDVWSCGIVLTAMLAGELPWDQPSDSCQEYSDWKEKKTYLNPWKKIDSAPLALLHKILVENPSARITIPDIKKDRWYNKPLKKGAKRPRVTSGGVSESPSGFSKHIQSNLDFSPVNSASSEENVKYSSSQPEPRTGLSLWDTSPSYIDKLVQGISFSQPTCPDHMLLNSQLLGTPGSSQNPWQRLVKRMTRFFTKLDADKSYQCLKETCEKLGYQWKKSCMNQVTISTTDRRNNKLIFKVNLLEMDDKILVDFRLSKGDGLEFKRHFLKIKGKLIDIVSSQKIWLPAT

[4] = molecular target: T2, Serine/threonine-protein kinase Chk1 (Homo sapiens); details: at 10 µM
[5] = molecular target: Serine/threonine-protein kinase Chk2 (Homo sapiens) (UniProt O96017); details: at 1 µM
[6] = molecular target: Serine/threonine-protein kinase Chk2 (Homo sapiens) (UniProt O96017); details: at 10 µM
[7] = molecular target: Casein kinase I isoform gamma-1 (Homo sapiens) (UniProt Q9HCP0); details: at 1 µM
[8] = molecular target: Casein kinase I isoform gamma-1 (Homo sapiens) (UniProt Q9HCP0); details: at 10 µM
[9] = molecular target: Casein kinase I isoform delta (Homo sapiens) (UniProt P48730); details: at 1 µM
[10] = molecular target: Casein kinase I isoform delta (Homo sapiens) (UniProt P48730); details: at 10 µM

Sequence of Casein kinase I isoform delta (Homo sapiens) (P48730 whole entry, looked up, canonical isoform): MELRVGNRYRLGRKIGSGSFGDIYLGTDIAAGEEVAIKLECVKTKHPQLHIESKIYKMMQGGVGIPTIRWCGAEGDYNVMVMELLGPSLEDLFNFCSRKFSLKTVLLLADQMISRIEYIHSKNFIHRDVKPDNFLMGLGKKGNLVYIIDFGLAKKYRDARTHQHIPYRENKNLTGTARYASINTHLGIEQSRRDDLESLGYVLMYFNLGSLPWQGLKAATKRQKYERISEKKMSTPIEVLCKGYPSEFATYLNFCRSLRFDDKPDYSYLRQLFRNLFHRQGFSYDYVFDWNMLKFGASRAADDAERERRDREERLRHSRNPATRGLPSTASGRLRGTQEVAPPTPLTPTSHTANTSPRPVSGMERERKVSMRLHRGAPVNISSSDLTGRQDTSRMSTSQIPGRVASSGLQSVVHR
Sequence of Casein kinase I isoform gamma-1 (Homo sapiens) (Q9HCP0 whole entry, looked up, canonical isoform): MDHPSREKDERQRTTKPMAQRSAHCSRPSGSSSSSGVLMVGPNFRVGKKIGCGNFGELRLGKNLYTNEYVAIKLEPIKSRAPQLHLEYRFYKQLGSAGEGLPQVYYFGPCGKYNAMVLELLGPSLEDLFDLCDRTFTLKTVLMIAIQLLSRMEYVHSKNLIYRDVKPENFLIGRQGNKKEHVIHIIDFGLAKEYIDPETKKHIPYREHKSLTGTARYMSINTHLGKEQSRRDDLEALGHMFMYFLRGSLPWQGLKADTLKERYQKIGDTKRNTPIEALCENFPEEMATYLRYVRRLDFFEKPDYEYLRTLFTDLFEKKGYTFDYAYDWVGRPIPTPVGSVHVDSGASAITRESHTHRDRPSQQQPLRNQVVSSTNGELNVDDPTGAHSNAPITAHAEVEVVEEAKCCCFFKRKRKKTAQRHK
Sequence of Serine/threonine-protein kinase Chk2 (Homo sapiens) (O96017 whole entry, canonical isoform): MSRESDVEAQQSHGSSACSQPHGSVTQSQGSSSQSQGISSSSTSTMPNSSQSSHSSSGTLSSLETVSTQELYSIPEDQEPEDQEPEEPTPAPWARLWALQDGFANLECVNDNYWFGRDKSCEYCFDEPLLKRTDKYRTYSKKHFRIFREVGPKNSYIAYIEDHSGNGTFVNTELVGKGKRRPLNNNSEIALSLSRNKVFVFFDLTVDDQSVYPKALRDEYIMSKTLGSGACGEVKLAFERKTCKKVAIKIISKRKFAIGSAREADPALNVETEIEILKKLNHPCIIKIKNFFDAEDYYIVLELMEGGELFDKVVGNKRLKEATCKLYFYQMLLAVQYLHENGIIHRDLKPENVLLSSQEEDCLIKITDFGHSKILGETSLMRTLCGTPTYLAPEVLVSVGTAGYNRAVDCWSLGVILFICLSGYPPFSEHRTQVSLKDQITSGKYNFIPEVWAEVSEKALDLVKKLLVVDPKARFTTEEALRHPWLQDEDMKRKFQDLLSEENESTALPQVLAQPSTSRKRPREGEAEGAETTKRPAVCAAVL

C[S+]([O-])c1ccc(-c2nc(-c3ccc(F)cc3)c(-c3ccncc3)[nH]2)cc1 (stereo unspecified)
residual activity [1]: 98%
residual activity [2]: 108%
residual activity [3]: 104%
residual activity [4]: 97%
residual activity [5]: 90%
residual activity [6]: 90%
residual activity [7]: 119%
residual activity [8]: 61%

COc1ccc2c(c[n+](C)c3c4cc5c(cc4ccc23)OCO5)c1OC
residual activity [3]: 86%
residual activity [4]: 99%
residual activity [5]: 73%
residual activity [6]: 90%
residual activity [7]: 80%
residual activity [8]: 71%

CCn1cnc2c(Nc3cccc(Cl)c3)nc(N[C@@H]3CCCC[C@@H]3N)nc21
residual activity [1]: 8%
residual activity [2]: 0%
residual activity [3]: 83%
residual activity [4]: 28%
residual activity [5]: 59%
residual activity [6]: 12%
residual activity [7]: 30%
residual activity [8]: 6%
residual activity [9]: 89%
residual activity [10]: 51%

COC(=O)[C@@]1(O)C[C@H]2O[C@]1(C)n1c3ccccc3c3c4c(c5c6ccccc6n2c5c31)C(=O)NC4
residual activity [1]: 10%
residual activity [2]: 2%
residual activity [3]: 1%
residual activity [4]: -1%
residual activity [5]: 3%
residual activity [6]: 1%
residual activity [7]: 93%
residual activity [8]: 57%
residual activity [9]: 79%
residual activity [10]: 37%

CC(C)[C@H](CO)Nc1nc(Nc2cccc(Cl)c2)c2ncn(C(C)C)c2n1
residual activity [1]: 23%
residual activity [2]: 5%
residual activity [3]: 99%
residual activity [4]: 86%
residual activity [5]: 96%
residual activity [6]: 38%
residual activity [7]: 10%
residual activity [8]: 1%
residual activity [9]: 74%
residual activity [10]: 23%

N/C(=N\[N+](=O)[O-])N/N=C\c1ccc(-c2cccc([N+](=O)[O-])c2)o1
residual activity [5]: 91%
residual activity [6]: 75%
residual activity [7]: 88%
residual activity [8]: 82%
residual activity [9]: 80%
residual activity [10]: 76%

CC(C)(C)c1cc(C=C(C#N)C#N)cc(Br)c1O
residual activity [3]: 105%
residual activity [4]: 105%
residual activity [5]: 96%
residual activity [6]: 99%
residual activity [7]: 104%
residual activity [8]: 97%
residual activity [9]: 99%
residual activity [10]: 48%

CN[C@@H]1C[C@H]2O[C@@](C)([C@@H]1OC)n1c3ccccc3c3c4c(c5c6ccccc6n2c5c31)C(=O)NC4
residual activity [9]: 77%
residual activity [10]: 46%

c1cc(-c2cnn3cc(-c4ccc(OCCN5CCCCC5)cc4)cnc23)ccn1
residual activity [1]: 35%
residual activity [2]: 5%
residual activity [3]: 101%
residual activity [4]: 87%
residual activity [8]: 63%
residual activity [9]: 21%
residual activity [10]: 3%

COc1ccc2c(c1)/C(=C/c1cnc[nH]1)C(=O)N2
residual activity [1]: 32%
residual activity [2]: 7%
residual activity [3]: 77%
residual activity [4]: 30%
residual activity [5]: 67%
residual activity [6]: 25%
residual activity [8]: 67%
residual activity [9]: 81%
residual activity [10]: 37%

O=c1[nH]c2ccccc2n1C1CCN(Cc2ccc(-c3nc4cc5[nH]cnc5cc4nc3-c3ccccc3)cc2)CC1
residual activity [1]: 104%
residual activity [2]: 105%
residual activity [3]: 102%
residual activity [4]: 88%
residual activity [5]: 95%
residual activity [6]: 87%
residual activity [7]: 90%
residual activity [8]: 62%
residual activity [9]: 84%
residual activity [10]: 53%

COc1cc2ncnc(Nc3ccc(OCc4ccccc4)cc3)c2cc1OC
residual activity [1]: 100%
residual activity [2]: 87%
residual activity [3]: 101%
residual activity [4]: 87%
residual activity [5]: 8%
residual activity [6]: 3%
residual activity [7]: 95%
residual activity [8]: 95%
residual activity [9]: 77%
residual activity [10]: 79%

CCc1nc(-c2ccc(OC)cc2)[nH]c1-c1ccncc1
residual activity [9]: 74%
residual activity [10]: 37%

COc1cc2nccc(Oc3ccc(NC(=O)Nc4cc(C)on4)c(Cl)c3)c2cc1OC
residual activity [1]: 76%

O=C1NC(=O)c2c1c1c3ccccc3n3c1c1c2c2ccccc2n1C1CCC3O1
residual activity [1]: 71%
residual activity [2]: 66%
residual activity [3]: 25%
residual activity [4]: 20%
residual activity [5]: 26%
residual activity [6]: 24%
residual activity [9]: 75%
residual activity [10]: 75%

O=[N+]([O-])/C=C/c1ccc2c(c1)OCO2
residual activity [1]: 112%
residual activity [2]: 100%
residual activity [3]: 85%
residual activity [4]: 101%
residual activity [5]: 85%
residual activity [6]: 85%
residual activity [7]: 83%
residual activity [9]: 98%
residual activity [10]: 113%

O=C1Nc2ccc3ncsc3c2/C1=C/c1c[nH]cn1
residual activity [1]: 5%
residual activity [2]: 3%
residual activity [3]: 35%
residual activity [4]: 8%
residual activity [5]: 50%
residual activity [6]: 15%
residual activity [7]: 70%
residual activity [8]: 28%
residual activity [9]: 23%
residual activity [10]: 4%

COc1cc(OC)c(/C=C2\C(=O)Nc3ccccc32)c(OC)c1
residual activity [1]: 94%
residual activity [2]: 48%
residual activity [3]: 88%
residual activity [4]: 81%
residual activity [5]: 89%
residual activity [6]: 78%
residual activity [7]: 101%
residual activity [8]: 70%
residual activity [9]: 37%
residual activity [10]: 6%
